ChEMBL document CHEMBL1961873, “Compounds: GSK PKIS; Assays: Nanosyn kinase panel” (2012)

Columns and labels:
[1] = target: T1, Tyrosine-protein kinase receptor TYRO3 (Homo sapiens) (UniProt Q06418); conditions: at 1 µM
T1 sequence (whole entry): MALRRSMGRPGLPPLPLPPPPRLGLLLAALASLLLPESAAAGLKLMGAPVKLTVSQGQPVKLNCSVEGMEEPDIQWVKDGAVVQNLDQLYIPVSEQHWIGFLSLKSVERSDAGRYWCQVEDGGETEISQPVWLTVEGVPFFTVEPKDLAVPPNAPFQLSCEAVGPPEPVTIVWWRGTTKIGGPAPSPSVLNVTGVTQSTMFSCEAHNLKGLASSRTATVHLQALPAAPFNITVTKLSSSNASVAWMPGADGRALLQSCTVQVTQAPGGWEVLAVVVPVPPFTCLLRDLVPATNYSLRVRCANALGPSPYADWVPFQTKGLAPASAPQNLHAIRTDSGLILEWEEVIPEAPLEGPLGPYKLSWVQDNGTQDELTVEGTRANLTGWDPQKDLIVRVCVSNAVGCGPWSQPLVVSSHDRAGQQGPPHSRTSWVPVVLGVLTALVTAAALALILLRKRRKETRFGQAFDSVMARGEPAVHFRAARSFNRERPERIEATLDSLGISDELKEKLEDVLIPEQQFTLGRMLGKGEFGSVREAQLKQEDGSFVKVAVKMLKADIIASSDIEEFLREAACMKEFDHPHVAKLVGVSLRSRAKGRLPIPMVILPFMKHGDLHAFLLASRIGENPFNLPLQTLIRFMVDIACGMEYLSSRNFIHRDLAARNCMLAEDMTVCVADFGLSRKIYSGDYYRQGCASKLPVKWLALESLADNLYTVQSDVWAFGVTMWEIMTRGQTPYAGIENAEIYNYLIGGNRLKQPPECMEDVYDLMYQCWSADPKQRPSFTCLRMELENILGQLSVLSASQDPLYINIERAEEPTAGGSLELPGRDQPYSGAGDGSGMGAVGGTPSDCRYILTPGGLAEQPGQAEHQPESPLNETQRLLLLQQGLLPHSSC

[2] = target: Tyrosine-protein kinase Yes (Homo sapiens) (UniProt P07947); conditions: at 0.1 µM
Sequence of Tyrosine-protein kinase Yes (Homo sapiens) (P07947 2-543 limits assumed): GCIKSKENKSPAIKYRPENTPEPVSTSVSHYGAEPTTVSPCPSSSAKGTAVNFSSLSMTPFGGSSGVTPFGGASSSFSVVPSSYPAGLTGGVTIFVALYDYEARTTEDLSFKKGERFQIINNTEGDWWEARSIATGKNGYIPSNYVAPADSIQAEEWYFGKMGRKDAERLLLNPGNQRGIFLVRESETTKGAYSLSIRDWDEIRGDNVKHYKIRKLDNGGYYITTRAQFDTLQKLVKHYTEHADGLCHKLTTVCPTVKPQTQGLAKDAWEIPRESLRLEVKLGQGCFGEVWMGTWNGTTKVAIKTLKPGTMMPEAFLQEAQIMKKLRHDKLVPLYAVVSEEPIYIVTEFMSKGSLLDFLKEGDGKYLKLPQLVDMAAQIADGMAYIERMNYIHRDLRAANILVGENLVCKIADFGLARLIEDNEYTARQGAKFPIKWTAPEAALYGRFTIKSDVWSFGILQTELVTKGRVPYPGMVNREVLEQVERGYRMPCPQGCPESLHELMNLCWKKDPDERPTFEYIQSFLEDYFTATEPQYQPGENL

[3] = target: Tyrosine-protein kinase Yes (Homo sapiens) (UniProt P07947); conditions: at 1 µM
[4] = target: T2, Tyrosine-protein kinase ZAP-70 (Homo sapiens) (UniProt P43403); conditions: at 0.1 µM
T2 sequence (whole entry): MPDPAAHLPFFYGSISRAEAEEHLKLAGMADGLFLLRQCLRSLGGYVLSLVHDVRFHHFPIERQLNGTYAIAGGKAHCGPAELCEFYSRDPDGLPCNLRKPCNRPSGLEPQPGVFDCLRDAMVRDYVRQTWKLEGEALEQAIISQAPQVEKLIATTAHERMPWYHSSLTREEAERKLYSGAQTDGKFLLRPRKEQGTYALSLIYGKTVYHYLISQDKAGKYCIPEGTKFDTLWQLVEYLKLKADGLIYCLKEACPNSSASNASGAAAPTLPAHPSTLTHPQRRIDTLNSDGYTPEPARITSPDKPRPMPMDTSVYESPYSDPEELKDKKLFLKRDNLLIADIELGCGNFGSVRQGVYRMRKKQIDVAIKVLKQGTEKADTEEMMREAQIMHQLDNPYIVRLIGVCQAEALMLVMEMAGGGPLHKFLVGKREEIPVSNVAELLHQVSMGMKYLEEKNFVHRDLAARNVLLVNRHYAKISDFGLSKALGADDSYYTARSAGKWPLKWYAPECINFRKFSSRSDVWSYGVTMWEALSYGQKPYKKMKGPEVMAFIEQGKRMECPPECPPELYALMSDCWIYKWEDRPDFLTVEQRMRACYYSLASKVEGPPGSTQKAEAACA

[5] = target: T2, Tyrosine-protein kinase ZAP-70 (Homo sapiens); conditions: at 1 µM
[6] = target: Serine/threonine-protein kinase B-raf (Homo sapiens) (UniProt P15056); conditions: at 0.1 µM
Sequence of Serine/threonine-protein kinase B-raf (Homo sapiens) (P15056 whole entry): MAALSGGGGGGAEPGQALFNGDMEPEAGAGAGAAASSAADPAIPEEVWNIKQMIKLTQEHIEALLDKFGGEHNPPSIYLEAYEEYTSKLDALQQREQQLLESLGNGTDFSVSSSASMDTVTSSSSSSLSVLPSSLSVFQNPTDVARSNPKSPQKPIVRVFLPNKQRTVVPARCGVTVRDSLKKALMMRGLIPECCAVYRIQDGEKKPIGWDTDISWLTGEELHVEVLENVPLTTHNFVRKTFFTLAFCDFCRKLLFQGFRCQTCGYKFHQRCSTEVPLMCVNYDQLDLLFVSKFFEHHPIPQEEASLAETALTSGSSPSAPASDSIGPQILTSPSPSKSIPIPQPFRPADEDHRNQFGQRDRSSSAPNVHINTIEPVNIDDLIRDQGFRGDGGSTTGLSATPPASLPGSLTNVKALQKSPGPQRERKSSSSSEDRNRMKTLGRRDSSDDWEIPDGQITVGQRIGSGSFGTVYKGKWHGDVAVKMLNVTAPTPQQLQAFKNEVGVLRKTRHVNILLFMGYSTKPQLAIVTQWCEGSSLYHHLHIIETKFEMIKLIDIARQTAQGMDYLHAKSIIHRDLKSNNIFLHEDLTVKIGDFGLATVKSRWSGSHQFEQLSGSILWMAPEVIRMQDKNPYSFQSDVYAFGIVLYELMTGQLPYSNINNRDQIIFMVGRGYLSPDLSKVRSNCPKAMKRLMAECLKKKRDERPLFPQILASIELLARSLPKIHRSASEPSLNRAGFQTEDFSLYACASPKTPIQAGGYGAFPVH

[7] = target: Serine/threonine-protein kinase B-raf (Homo sapiens) (UniProt P15056); conditions: at 1 µM
[8] = test system: Serine/threonine-protein kinase B-raf (Homo sapiens), P15056 [V600E]; conditions: at 0.1 µM
Sequence of Serine/threonine-protein kinase B-raf (Homo sapiens), P15056 [V600E] (P15056 whole entry V600E): as the sequence (P15056 whole entry) above, with V600E counted along it

[9] = test system: Serine/threonine-protein kinase B-raf (Homo sapiens), P15056 [V600E]; conditions: at 1 µM
[10] = target: RAF proto-oncogene serine/threonine-protein kinase (Homo sapiens) (UniProt P04049); conditions: at 0.1 µM;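 also: values are mean CRAF kinase inhibition from profiling of the GSK Published Kinase Inhibitor Set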
Sequence of RAF proto-oncogene serine/threonine-protein kinase (Homo sapiens) (P04049 whole entry): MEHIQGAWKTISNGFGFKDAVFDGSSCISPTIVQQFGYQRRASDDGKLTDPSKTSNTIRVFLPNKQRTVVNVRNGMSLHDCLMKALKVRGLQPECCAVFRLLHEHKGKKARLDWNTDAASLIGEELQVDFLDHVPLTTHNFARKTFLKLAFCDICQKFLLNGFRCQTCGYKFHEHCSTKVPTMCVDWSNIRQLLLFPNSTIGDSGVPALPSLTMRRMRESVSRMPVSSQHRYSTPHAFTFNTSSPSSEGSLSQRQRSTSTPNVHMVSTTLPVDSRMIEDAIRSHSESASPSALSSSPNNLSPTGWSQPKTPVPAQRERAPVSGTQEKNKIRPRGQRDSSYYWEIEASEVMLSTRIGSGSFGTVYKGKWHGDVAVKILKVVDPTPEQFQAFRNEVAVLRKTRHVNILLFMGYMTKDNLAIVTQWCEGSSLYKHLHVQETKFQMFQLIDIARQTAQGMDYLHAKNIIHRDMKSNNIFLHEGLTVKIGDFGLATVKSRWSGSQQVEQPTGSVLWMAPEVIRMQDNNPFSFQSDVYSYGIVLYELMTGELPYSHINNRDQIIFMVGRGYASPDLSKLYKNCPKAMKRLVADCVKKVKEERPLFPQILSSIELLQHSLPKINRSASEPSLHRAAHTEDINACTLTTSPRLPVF

Structure (SMILES)	inhibition [1]	inhibition [2]	inhibition [3]	inhibition [4]	inhibition [5]	inhibition [6]	inhibition [7]	inhibition [8]	inhibition [9]	inhibition [10]
O=C1Nc2ccc(C(=O)c3ccco3)cc2C1=Cc1cc(Cl)c(O)c(Cl)c1	8.57%	2.58%	15.8%	2.14%	3.97%	11.8%	26.7%	12.5%	27.4%	2.35%
Cn1cc(C=C2C(=O)Nc3cccnc32)c2ccccc21	13.2%	5.4%	45.1%	1.96%	11.5%	3.28%	6.52%	2.79%	5.11%	-3.3%
Cc1ccc(C(=O)NC2CCCCC2)cc1-c1ccc(C(=O)NCC2CC2)cc1	-0.08%	1.31%	1.09%	2.48%	6.15%	3.92%	3.21%	3.15%	3.03%	4.27%
CN(C)c1cc2c(Nc3ccc4nc(Cc5ccccc5)[nH]c4c3)ncnc2cn1	4.25%	9.2%	37%	6.34%	12.4%	7.82%	7.35%	7.73%	11.2%	-7.41%
CC1=C(C(=O)Nc2ccc3[nH]ncc3c2)C(c2ccc(Cl)c(Cl)c2)CC(=O)N1 (stereo not given)	1.34%	4.16%	20%	0.71%	2.3%	5.79%	31.6%	6.48%	31.4%	4.61%
NC(=O)c1cccc(Nc2nccc(Nc3cccc4[nH]ncc34)n2)c1	54.4%	32%	82.5%	-2.28%	4.64%	-3.03%	4.38%	-3.72%	3.75%	-3.86%
Cc1ccc(NC(=O)c2ccnc(N3CCCC3)c2)cc1-c1ccc(C(=O)NCC2CC2)cc1	1.97%	2.17%	3.08%	-2.27%	0.03%	8.24%	14.7%	7.57%	15%	4.02%
CS(=O)(=O)Nc1ccc(N/C=C2\C(=O)Nc3ccccc32)cc1	6.06%	-1.31%	10.4%	-3.14%	-2.93%	-2.74%	-2.55%	-3.06%	-2.04%	-5.04%
COc1ccc2cc(-c3c(-c4ccncc4)nc(-c4ccc([S+](C)[O-])cc4)n3C)ccc2c1 (stereo not given)	0.86%	2.16%	8.42%	1.94%	2.34%	3.84%	5.05%	4.92%	4.5%	0.38%
CCn1c(-c2nonc2N)nc2c(C#CC(C)(C)O)nc(CN3CCCC3)cc21	-1.52%	-0.41%	5.7%	2.82%	1.75%	-1.46%	-1.6%	-1.31%	-0.8%	-3.54%
